Assay outcomes: PubChem, several laboratories
Mtb FBA inh = inhibitors of M. tuberculosis fructose-bisphosphate aldolase | P9WQA3 | purified M. tuberculosis FBA, fluorescence read-out | inhibition, % at 1 µM | 360,000 compounds, 2.3% hits | AID 588726;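 also: 0% = vehicle and 100% = reference inhibitor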
Mtb betalactam = beta-lactam sensitization of Mtb H37Rv. M. tuberculosis H37Rv growth with meropenem, percent inhibition. inhibition, % at 25 µM. 330,000 compounds, 0.27% hits. AID 434955; call rule not given here;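 also: growth measured after seven days incubation then overnight dye step; 0% = bacteria only wells and 100% = bacteria with antibiotic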
GDH-TPI counter-1 = counter-screen for M. tuberculosis FBA inhibitors: GDH-TPI coupled enzymes; GDH-TPI coupled enzyme counterscreen, NADH absorbance; inhibition, % at 4.8 µM; 360,000 compounds, 1.2% hits; in the data active = inhibition above about 30%;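 also: 0% = DMSO wells and 100% = wells lacking the enzyme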
Mtb UGM inh = Mtb UDP-galactopyranose mutase inhibition | P9WIQ1 | purified UGM, fluorescence polarization probe displacement | inhibition, % at 10 µM | 320,000 compounds, 0.06% hits | AID 504406; in the data active = inhibition above about 10%, passing the limit was not always enough
RecA intein inh = Mtb RecA intein splicing inhibition. P9WHJ3. cell-free RecA intein splicing, fluorescence. inhibition, % (no concentration beside the values). 290,000 compounds, 0.75% hits; in the data active = inhibition above about 30%;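 also: 0% = vehicle wells and 100% = reference inhibitor control wells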
Target sequence (P9WHJ3 whole entry, looked up): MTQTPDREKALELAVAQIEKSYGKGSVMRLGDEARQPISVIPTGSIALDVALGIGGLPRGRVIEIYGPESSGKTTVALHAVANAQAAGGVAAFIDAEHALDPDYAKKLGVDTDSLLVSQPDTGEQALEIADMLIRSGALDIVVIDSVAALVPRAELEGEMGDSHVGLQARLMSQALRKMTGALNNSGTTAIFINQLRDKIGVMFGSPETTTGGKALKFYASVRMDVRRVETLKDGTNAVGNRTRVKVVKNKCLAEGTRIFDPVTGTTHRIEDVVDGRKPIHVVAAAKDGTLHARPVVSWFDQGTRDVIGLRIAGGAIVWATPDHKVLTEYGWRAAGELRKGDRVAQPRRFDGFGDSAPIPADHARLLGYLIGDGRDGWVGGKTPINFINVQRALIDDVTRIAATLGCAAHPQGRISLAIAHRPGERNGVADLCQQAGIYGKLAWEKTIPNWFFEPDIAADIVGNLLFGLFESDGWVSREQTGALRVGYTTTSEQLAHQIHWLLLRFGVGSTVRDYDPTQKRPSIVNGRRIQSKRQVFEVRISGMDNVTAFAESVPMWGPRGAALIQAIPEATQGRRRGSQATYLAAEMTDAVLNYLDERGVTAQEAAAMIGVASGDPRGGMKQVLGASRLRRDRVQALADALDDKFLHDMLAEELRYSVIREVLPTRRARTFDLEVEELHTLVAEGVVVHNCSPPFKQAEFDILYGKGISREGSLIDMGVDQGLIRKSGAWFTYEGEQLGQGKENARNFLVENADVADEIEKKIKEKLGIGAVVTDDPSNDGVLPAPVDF
Rv3671c inh = Rv3671c (M. tuberculosis) protease inhibition. P9WHR9. inhibition, % at 5.96 µM. 320,000 compounds, 0.048% hits; in the data active = inhibition above about 38%;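 also: extracellular domain of Rv3671c used as enzyme; 0% = enzyme with DMSO and 100% = no enzyme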
Mtb FBA confirm = Mtb FBA inhibition, confirmed. purified M. tuberculosis FBA, fluorescence read-out. 5,600 compounds, 78% hits. shares compounds with Mtb FBA inh. inhibition, % at 1 µM;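 also: 0% = vehicle wells and 100% = reference inhibitor wells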
GDH-TPI counter-2 = counter-screen for M. tuberculosis FBA inhibitors: GDH-TPI coupled enzyme inhibition. inhibition, % at 1 µM. GDH-TPI coupled enzyme counterscreen, fluorescence. 5,600 compounds, 81% hits. AID 652141. shares compounds with Mtb FBA inh; in the data active = inhibition above about 10%
* hit, by the source's call; u = inconclusive; x = no result given; + = active, no number. Hits are enriched below; roughly 4% of the tested compounds scored in any of these assays. Rule as the data show it, unless noted: active = inhibition above about 27%; inactive = the rest.

SMILES | Mtb FBA inh | Mtb betalactam | GDH-TPI counter-1 | Mtb UGM inh | RecA intein inh | Rv3671c inh | Mtb FBA confirm | GDH-TPI counter-2
COc1ccc(-c2cc(C(F)(F)F)nc(SCC(=O)NCCCN3CCOCC3)n2)cc1 | 34* | 4 | 11 | -5 | -5 | -6 | 111* | 84*
O=C(O)c1ccc(-c2ncc[nH]2)cc1 | 49* | -3 | -2 | 0 | -3 | -8 | 0 | 2
Cc1cc(N2CCN(C)CC2)nc2ccc(NC(=O)CCC(=O)NCCC3=CCCCC3)cc12 | 6 | 2 | 1 | 1 | x | -5 | x | x
CC12CCC(=O)N1C(C(=O)NCCN1C(=O)S/C(=C\c3ccc(F)cc3)C1=O)CS2 (centres undefined) | -2 | 1 | 28 | -1 | 3 | -2 | x | x
COc1ccc(OC)c(/C=N/NC(=O)CNC(=O)c2ccc(S(=O)(=O)N3CCCC3)cc2)c1 | 36* | -4 | 3 | 2 | 1 | -17 | 165* | 121*
COCCNC(=O)c1cc2c(=O)n3cccc(C)c3nc2n1C | 19 | -5 | 9 | 0 | -5 | -3 | x | x
c1ccc(-c2nc(NC3CCCC3)c3ccccc3n2)cc1 | 0 | 2 | 11 | 6 | -2 | -4 | x | x
Cc1ncc(CO)c(/C=N/NC(=O)c2ccoc2C)c1O | 33* | x | 10 | x | x | x | 2 | 3
O=c1[nH]c2cc3c(cc2cc1CN(Cc1ccc2c(c1)OCO2)Cc1nnnn1CC1CCCO1)OCO3 (centres undefined) | 40* | 35 | 24 | 2 | -1 | -8 | 47* | 40*
CC(C)CN(C(=O)COC(=O)CCN1C(=O)c2ccccc2C1=O)C1CCS(=O)(=O)C1 (centres undefined) | -11 | -7 | -5 | 1 | 1 | 9 | x | x
CCOC(=O)C1=C(COC(=O)CCNS(=O)(=O)c2ccc(C)c(C)c2)NC(=O)NC1C (centres undefined) | 1 | -6 | 4 | -3 | x | 11 | x | x
O=C(O)c1ccccc1Nc1ccccc1C(=O)O | 2 | 2 | 19 | x | -2 | -5 | x | x
COc1cc2nc(N3CCN(C(=O)[C@H]4COc5ccccc5O4)CC3)nc(N)c2cc1OC | 82* | 6 | 3 | 1 | 2 | -2 | 63* | 38*
Cn1c(=O)c2c(C(=O)O)cc(-c3ccccc3)nc2n(Cc2ccccc2)c1=O | -2 | 12 | -5 | -1 | -10 | -2 | x | x
CCc1ccc(Nc2ncc3c(n2)CC(C)(C)CC3=O)cc1 | 35* | -3 | 17 | -1 | x | -12 | + | 172*
Cc1ccc2nc(-c3cccc(SC4CCCCC4)c3)c(NC3CCCCC3)n2c1 | 5 | 1 | 0 | x | x | 11 | x | x
CCOC(=O)Cc1csc(N/N=C\c2ccc(N(C)C)cc2)n1 | 2 | u | 12 | 1 | -4 | -5 | x | x
O=C(CCl)N=c1sccn1Cc1ccccc1Cl | -1 | 99 | 10 | 2 | 19 | 12 | x | x
CCOC(=O)c1ccc([N+](=O)[O-])c(CS(=O)(=O)c2ccc(Cl)cc2)c1 | 1 | 3 | -1 | 2 | 1 | -2 | x | x
CSCC[C@H](NC(=O)Cc1c(C)c2c(cc(C)c3c(C)coc32)oc1=O)C(=O)O | 53* | -4 | 4 | 2 | -2 | x | + | 187*
CCOC(=O)C1(C)CCN1C(=O)c1ccc(C)cc1 (centres undefined) | 4 | x | -4 | x | x | x | x | x
CC1(C(=O)NCc2cccs2)Cc2c(-c3ccccc3)ccnc2O1 (centres undefined) | 3 | x | 0 | x | x | x | x | x
Cc1c(CC(=O)NCCC(C)C)c(=O)oc2cc3c(cc12)CCC(C)(C)O3 | 42* | -2 | 6 | 1 | -1 | 6 | 90* | 71*
COc1ccc(C2C(C#N)=C(N)OC3=C2C(=O)CC(C)(C)C3)cc1Cn1nc(C)c([N+](=O)[O-])c1C (centres undefined) | 39* | 2 | -4 | 4 | 1 | -18 | 54* | 47*
CC(=O)Nc1ccc(S(=O)(=O)NCCNS(=O)(=O)c2ccc(NC(C)=O)cc2)cc1 | -2 | -3 | -7 | -5 | 1 | -4 | x | x
SMILES | Mtb FBA inh | Mtb betalactam | GDH-TPI counter-1 | Mtb UGM inh | RecA intein inh | Rv3671c inh | Mtb FBA confirm | GDH-TPI counter-2
COc1ccc(S(=O)(=O)N2CN3CCN(C3)C2)cc1 | 3 | -1 | 12 | 1 | -2 | -4 | x | x
CCOC(=O)C1CCCN(C(=O)CNC(=O)c2ccc(Br)o2)C1 (centres undefined) | 4 | -7 | -3 | 0 | x | 7 | x | x
Cc1cn([C@H]2C[C@H](O)[C@@H](CNCc3ccc(CN(C)S(C)(=O)=O)o3)O2)c(=O)[nH]c1=O | 2 | x | -15 | x | x | x | x | x
COc1ccc2cc(C(=O)NCCc3ccccc3)[nH]c2c1 | 7 | -1 | 16 | 2 | -2 | x | x | x
[N-]=[N+]=NCc1cn2cccnc2n1 | 63* | -4 | 5 | -2 | -1 | 3 | 79* | 63*
Cn1c2ccccc2c2c(C(=O)N3CCC4(CC3)OCCO4)cn(C3CCCC3)c(=O)c21 | 28* | -11 | 8 | 0 | -1 | -5 | 58* | 47*
COc1cc2sc3cc(NCc4ccc(C)o4)ccc3c(=O)c2cc1OC | 33* | 23 | 20 | 0 | x | -20 | 131* | 126*
COc1ccc(OC)c(/C=N/NC(=O)CC(=O)NCc2ccccc2)c1 | 29* | 4 | -3 | -1 | -2 | 1 | 111* | 103*
O=[N+]([O-])c1cccc(-c2nnc(-c3ccc4c(c3)OCO4)o2)c1 | 2 | 1 | -1 | 0 | -1 | -12 | x | x
CCc1ccc2c(c1)NC(=O)C2(C)Cc1ccccc1OC (centres undefined) | 1 | x | 11 | x | x | x | x | x
CCN(CC)CCCN(Cc1cc2cc3c(cc2[nH]c1=O)OCO3)C(=S)NCCCOC | 40* | 0 | 34* | 0 | -2 | -7 | + | 173*
Cc1ccc(C(=O)OCC(=O)NC(C)C2CC3CCC2C3)cc1N (centres undefined) | 1 | -5 | 1 | 2 | x | -4 | x | x
O=C(Nc1ccc(-c2nc3ccccc3o2)cc1)C1CCCO1 (centres undefined) | 34* | 73 | 18 | -1 | 4 | 5 | -3 | -2
CCO/C=C1/C(=O)N(c2ccccc2OC)C(=O)c2ccccc21 | 35* | -2 | 2 | -1 | -13 | -15 | 96* | 81*
Cc1cc(=O)[nH]c(SCC(=O)NCCC2=CCCCC2)n1 | -2 | -5 | 0 | -2 | 2 | -8 | x | x
CC12CCC(C(=O)Nc3c(Cl)cccc3Cl)(C(Br)C1=O)C2(C)C (centres undefined) | -2 | -7 | 7 | 0 | -3 | 1 | x | x
O=C(C[C@@H]1C/C=C\CCCC(=O)OC[C@@H]2CCCN2C1=O)N[C@@H](CO)Cc1ccccc1 | -1 | -4 | -4 | -2 | x | 0 | x | x
Clc1ccccc1-c1nnc2sc(-c3ccc4c(c3)OCO4)nn12 | 28* | x | 10 | 0 | 1 | -9 | + | +
Cc1ccc(-c2cc(C(=O)Nc3cccnc3)c3ccccc3n2)s1 | 42* | 98 | 8 | -2 | -18 | -15 | 59* | 43*
O=C(c1cc(COc2cccc3cnccc23)on1)N1CCCC(CCCO)C1 (centres undefined) | 30* | -13 | 4 | 1 | 4 | -3 | 192* | 132*
COc1ccc(CNC(=O)CCc2cc(OC)c(OC)c(OC)c2)cc1 | -1 | -1 | 2 | -2 | 2 | -3 | x | x
